Laboratory results: PubChem BioAssay AID1159580 (chemical genetic matrix, 2015)
About 2,000 (36%) of roughly 5,500 compounds were called active. About 18% were inconclusive and are not listed. Rule as the data show it: active = normalized growth mostly below about 0.91 (no sharp cut-off); inconclusive = no clear call, values can overlap the other calls; inactive = mostly above about 0.92. The list shows a part of the results.

Experiment: chemical genetic growth profiling, strain panel (AID 1159580);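 also: tested at 20 µM; growth read once vehicle control cultures reached saturation at 30 °C; 1 = growth at the plate median or of vehicle wells; lower values mean less growth of the strain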
Conditions: growth OD

Measured: normalized growth

C=C[C@@H](C1=CC(=O)C(OC)=C(OC)C1=O)c1ccccc1
inactive: S. cerevisiae deletion strains, locus YKL009W, strain mrt4, hits give low values 0.957 | S. cerevisiae deletion strains, locus YKL068W, hits give low values 1 | S. cerevisiae deletion strains, locus YKL085W, strain MDH1 (second series), hits give low values 0.936 | S. cerevisiae deletion strains, locus YKL085W, strain MDH1, hits give low values 0.936 | S. cerevisiae deletion strains, locus YKR026C, strain gcn3, hits give low values 0.945 | S. cerevisiae deletion strains, locus YKR091W, strain srl3, hits give low values 0.95 | S. cerevisiae deletion strains, locus YLR058C, strain SHM2, hits give low values 0.98 | S. cerevisiae deletion strains, locus YLR357W, strain rsc2, hits give low values 0.901 | S. cerevisiae deletion strains, locus YLR384C, strain iki3, hits give low values 0.982 | S. cerevisiae deletion strains, locus YML032C, strain rad52, hits give low values 0.961 | S. cerevisiae deletion strains, locus YML120C, strain ndi1, hits give low values 0.924 | S. cerevisiae deletion strains, locus YML124C, strain tub3, hits give low values 0.981 | S. cerevisiae deletion strains, locus YNL250W, strain rad50, hits give low values 0.916 | S. cerevisiae deletion strains, locus YNL298W, strain CLA4, hits give low values 0.925 | S. cerevisiae deletion strains, locus YNL322C, strain KRE1 (second series), hits give low values 0.911 | S. cerevisiae deletion strains, locus YNR049C, strain mso1, hits give low values 0.986 | S. cerevisiae deletion strains, locus YNR052C, strain pop2, hits give low values 0.983 | S. cerevisiae deletion strains, locus YOL147C, strain pex11, hits give low values 0.959 | S. cerevisiae deletion strains, locus YOR001W, strain rrp6, hits give low values 0.976 | S. cerevisiae deletion strains, locus YOR080W, strain dia2, hits give low values 1.01 | S. cerevisiae deletion strains, locus YOR144C, strain elg1, hits give low values 0.962 | S. cerevisiae deletion strains, locus YOR231W, strain MKK1, hits give low values 0.93 | S. cerevisiae deletion strains, locus YOR290C, strain snf2, hits give low values 0.911 | S. cerevisiae deletion strains, locus YPL078C, strain atp4, hits give low values 0.954 | S. cerevisiae deletion strains, locus YPL106C, strain sse1, hits give low values 0.984 | S. cerevisiae deletion strains, locus YPL256C, strain CLN2, hits give low values 0.895 | S. cerevisiae deletion strains, locus YPR141C, strain kar3, hits give low values 0.983
active: S. cerevisiae deletion strains, locus YKL160W, strain elf1, hits give low values 0.401 | S. cerevisiae deletion strains, locus YKL190W, strain CNB1, hits give low values 0.0937 | S. cerevisiae deletion strains, locus YKR001C, strain vps1, hits give low values 0.158 | S. cerevisiae deletion strains, locus YLL001W, strain dnm1, hits give low values 0.794 | S. cerevisiae deletion strains, locus YLL026W, hits give low values 0.679 | S. cerevisiae deletion strains, locus YLL041C, strain sdh2, hits give low values 0.811 | S. cerevisiae deletion strains, locus YLR027C, strain aat2, hits give low values 0.448 | S. cerevisiae deletion strains, locus YLR039C, strain RIC1, hits give low values 0.361 | S. cerevisiae deletion strains, locus YLR102C, strain apc9, hits give low values 0.515 | S. cerevisiae deletion strains, locus YLR113W, strain HOG1, hits give low values 0.719 | S. cerevisiae deletion strains, locus YLR221C, strain rsa3, hits give low values 0.363 | S. cerevisiae deletion strains, locus YLR258W, strain gsy2, hits give low values 0.561 | S. cerevisiae deletion strains, locus YLR262C, strain YPT6 (second series), hits give low values 0.17 | S. cerevisiae deletion strains, locus YLR262C, strain YPT6, hits give low values 0.195 | S. cerevisiae deletion strains, locus YLR268W, strain sec22, hits give low values 0.193 | S. cerevisiae deletion strains, locus YLR320W, strain mms22, hits give low values 0.219 | S. cerevisiae deletion strains, locus YLR342W, strain FKS1 (second series), hits give low values 0.331 | S. cerevisiae deletion strains, locus YLR342W, strain FKS1, hits give low values 0.72 | S. cerevisiae deletion strains, locus YLR370C, strain arc18, hits give low values 0.811 | S. cerevisiae deletion strains, locus YLR371W, strain rom2, hits give low values 0.285 | S. cerevisiae deletion strains, locus YLR418C, strain cdc73, hits give low values 0.141 | S. cerevisiae deletion strains, locus YML016C, strain PPZ1, hits give low values 0.292 | S. cerevisiae deletion strains, locus YMR058W, strain fet3, hits give low values 0.612 | S. cerevisiae deletion strains, locus YMR078C, strain ctf18, hits give low values 0.381 | S. cerevisiae deletion strains, locus YMR125W, strain sto1, hits give low values 0.284 | S. cerevisiae deletion strains, locus YMR129W, hits give low values 0.659 | S. cerevisiae deletion strains, locus YMR205C, strain PFK2, hits give low values 0.689 | S. cerevisiae deletion strains, locus YMR223W, strain ubp8, hits give low values 0.493 | S. cerevisiae deletion strains, locus YMR231W, strain pep5, hits give low values 0.529 | S. cerevisiae deletion strains, locus YMR307W, strain GAS1, hits give low values 0.224 | S. cerevisiae deletion strains, locus YNL067W, strain RPL9B, hits give low values 0.67 | S. cerevisiae deletion strains, locus YNL071W, strain lat1, hits give low values 0.0795 | S. cerevisiae deletion strains, locus YNL183C, strain NPR1, hits give low values 0.799 | S. cerevisiae deletion strains, locus YNL209W, strain ssb2, hits give low values 0.748 | S. cerevisiae deletion strains, locus YNL233W, strain BNI4, hits give low values 0.121 | S. cerevisiae deletion strains, locus YNL248C, strain rpa49, hits give low values 0.403 | S. cerevisiae deletion strains, locus YNL271C, strain bni1, hits give low values 0.88 | S. cerevisiae deletion strains, locus YNL307C, strain MCK1, hits give low values 0.0762 | S. cerevisiae deletion strains, locus YNL322C, strain KRE1, hits give low values 0.835 | S. cerevisiae deletion strains, locus YOL012C, strain htz1 0.17 | S. cerevisiae deletion strains, locus YOR061W, strain CKA2, hits give low values 0.829 | S. cerevisiae deletion strains, locus YOR069W, strain VPS5, hits give low values 0.314 | S. cerevisiae deletion strains, locus YOR070C, strain gyp1, hits give low values 0.487 | S. cerevisiae deletion strains, locus YOR083W, strain WHI5, hits give low values 0.554 | S. cerevisiae deletion strains, locus YOR106W, strain vam3, hits give low values 0.297 | S. cerevisiae deletion strains, locus YOR136W, strain idh2, hits give low values 0.675 | S. cerevisiae deletion strains, locus YOR184W, strain ser1, hits give low values 0.15 | S. cerevisiae deletion strains, locus YOR265W, strain rbl2, hits give low values 0.686 | S. cerevisiae deletion strains, locus YOR270C, strain vph1, hits give low values 0.616 | S. cerevisiae deletion strains, locus YOR316C, strain cot1, hits give low values 0.833 | S. cerevisiae deletion strains, locus YPL051W, strain arl3, hits give low values 0.384 | S. cerevisiae deletion strains, locus YPL240C, strain hsp82, hits give low values 0.625 | S. cerevisiae deletion strains, locus YPL241C, strain CIN2, hits give low values 0.523 | S. cerevisiae deletion strains, locus YPR119W, strain clb2, hits give low values 0.615 | S. cerevisiae deletion strains, locus YPR163C, strain tif3, hits give low values 0.151 | S. cerevisiae deletion strains, locus YPR167C, strain met16, hits give low values 0.456 | S. cerevisiae deletion strains, strain wtn01, hits give low values 0.196 | S. cerevisiae strains, strain wild type, hits give low values 0.114
